# Target: PYROXD1
# Test: pooled miR-30 sensor sort-seq; sequence = guide strand
# Conditions: shRNA
# Also: reference of the scale not given here.
row,Sequence,sensor-assay potency score (higher = more potent)
1,TAGATTTGCTTCTAGCTTCCTT,0.523
2,TTGATTGTTCTTCAACATCGAA,-0.89
3,TTTAAAGTAAAATACAACCGAT,-0.96
4,TTAAAGTAAAATACAACCGATT,-0.766
5,TTATCTGCTTTAGATTTGCTTC,-0.93
6,TAGAGTCTCCTGAACTCGCTGC,0.751
7,TAACTCAATACAGTCATTCATT,-0.8
8,TTTAGCTTTAGTAAGCTGTTTC,-0.591

# Target: QSER1
# Test: as above
# Conditions: shRNA
row,Sequence,sensor-assay potency score (higher = more potent)
1,TAACTTGATCTTCAAGACGGGA,-1.26
2,TACAACTGTATTTTCTCTGGAT,0.0285
3,TTGAATTTGATAGATAACTATG,-0.94
4,TTGAATAACATGACCTTCCATC,-0.458
5,TTTATCAGAAGTAGCATCCAAA,-0.195
6,TTCATTATCAACTTTATCTGAT,0.462
7,TTTCTTGATGCTGATAACCATC,-1.25
8,TTTAATAACACTACATTCTCGA,0.61
9,TATAAGTTGATTCTTGAGCATT,-1.01
10,TATTTGATCGTGCTGTTCCTGG,-0.0695
11,TTGAACTGTAGGCTTGAGGAGT,-0.462
12,TACTACTAGAAACAAACTCTTG,-0.942

# Source: the OligoGym collection
